Structures can show the parent of a compound that is named as a salt.
Tests used:
Test in all cases: phenotypically active (imaging signature differs from DMSO and reproducible) at any of 0.3-9 uM (binary (1 = active, 0 = inactive)); higher = active
Details in all cases: treatment time: 24 h
A549-ACTB-RAB5A = system: A549-ACTB-RAB5A
Procedure, shortened: (§1)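 After 24 h at 0.3, 1, 3 or 9 µM, with four wells per treatment, fifteen gene-edited A549, HepG2 and WPMY1 reporter lines carrying BFP, GFP and RFP/FusionRed were imaged live. Each well's live-cell features were expressed relative to solvent control wells. Deviation required ≥3 of 4 wells past the 95th percentile of control Euclidean distances, and reproducibility a median replicate Pearson correlation over the 95th percentile of non-replicates. Phenotypic activity rested on both.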

A549-CANX-COX4 = system: A549-CANX-COX4
Procedure, shortened: as §1

A549-GM130-SQSTM1 = system: A549-GM130-SQSTM1
Procedure, shortened: as §1

A549-TP53BP1-CLTA = system: A549-TP53BP1-CLTA
Procedure, shortened: as §1

A549-TUBA1B-RELA = system: A549-TUBA1B-RELA
Procedure, shortened: as §1

HepG2-ACTB-RAB5A = system: HepG2-ACTB-RAB5A
Procedure, shortened: as §1

HepG2-CANX-COX4 = system: HepG2-CANX-COX4
Procedure, shortened: as §1

HepG2-GM130-SQSTM1 = system: HepG2-GM130-SQSTM1
Procedure, shortened: as §1

HepG2-TP53BP1-CLTA = system: HepG2-TP53BP1-CLTA
Procedure, shortened: as §1

HepG2-TUBA1B-RELA = system: HepG2-TUBA1B-RELA
Procedure, shortened: as §1

WPMY1-ACTB-RAB5A = system: WPMY1-ACTB-RAB5A
Procedure, shortened: as §1

WPMY1-CANX-COX4 = system: WPMY1-CANX-COX4
Procedure, shortened: as §1

WPMY1-GM130-SQSTM1 = system: WPMY1-GM130-SQSTM1
Procedure, shortened: as §1

WPMY1-TP53BP1-CLTA = system: WPMY1-TP53BP1-CLTA
Procedure, shortened: as §1

WPMY1-TUBA1B-RELA = system: WPMY1-TUBA1B-RELA
Procedure, shortened: as §1

Measured: phenotypically active

CCCCN1CCCCC1C(=O)Nc1c(C)cccc1C (stereo not given) [bupivacaine]
inactive: A549-ACTB-RAB5A 0 | A549-CANX-COX4 0 | A549-GM130-SQSTM1 0 | A549-TP53BP1-CLTA 0 | A549-TUBA1B-RELA 0 | HepG2-ACTB-RAB5A 0 | HepG2-CANX-COX4 0 | HepG2-GM130-SQSTM1 0 | HepG2-TP53BP1-CLTA 0 | HepG2-TUBA1B-RELA 0 | WPMY1-ACTB-RAB5A 0 | WPMY1-CANX-COX4 0 | WPMY1-GM130-SQSTM1 0 | WPMY1-TP53BP1-CLTA 0 | WPMY1-TUBA1B-RELA 0

Fc1ccc(-c2c3cccc(C(F)(F)F)c3nn2Cc2ccc(F)cc2Cl)cc1
inactive: A549-ACTB-RAB5A 0 | A549-CANX-COX4 0 | A549-GM130-SQSTM1 0 | A549-TP53BP1-CLTA 0 | A549-TUBA1B-RELA 0 | HepG2-ACTB-RAB5A 0 | HepG2-CANX-COX4 0 | HepG2-GM130-SQSTM1 0 | HepG2-TP53BP1-CLTA 0 | HepG2-TUBA1B-RELA 0 | WPMY1-ACTB-RAB5A 0 | WPMY1-CANX-COX4 0 | WPMY1-GM130-SQSTM1 0 | WPMY1-TP53BP1-CLTA 0 | WPMY1-TUBA1B-RELA 0

CN1C(=O)CC[C@H]1c1cccnc1 [(-)-Cotinine]
inactive: A549-ACTB-RAB5A 0 | A549-CANX-COX4 0 | A549-GM130-SQSTM1 0 | A549-TP53BP1-CLTA 0 | A549-TUBA1B-RELA 0 | HepG2-ACTB-RAB5A 0 | HepG2-CANX-COX4 0 | HepG2-GM130-SQSTM1 0 | HepG2-TP53BP1-CLTA 0 | HepG2-TUBA1B-RELA 0 | WPMY1-ACTB-RAB5A 0 | WPMY1-CANX-COX4 0 | WPMY1-GM130-SQSTM1 0 | WPMY1-TP53BP1-CLTA 0 | WPMY1-TUBA1B-RELA 0

Nn1nnc2ccccc21
inactive: A549-ACTB-RAB5A 0 | A549-CANX-COX4 0 | A549-GM130-SQSTM1 0 | A549-TP53BP1-CLTA 0 | A549-TUBA1B-RELA 0 | HepG2-ACTB-RAB5A 0 | HepG2-CANX-COX4 0 | HepG2-GM130-SQSTM1 0 | HepG2-TP53BP1-CLTA 0 | HepG2-TUBA1B-RELA 0 | WPMY1-ACTB-RAB5A 0 | WPMY1-CANX-COX4 0 | WPMY1-GM130-SQSTM1 0 | WPMY1-TP53BP1-CLTA 0 | WPMY1-TUBA1B-RELA 0

COc1cc2c(cc1OC)CC(=O)N(CCCN(C)C[C@H]1Cc3cc(OC)c(OC)cc31)CC2 [ivabridine]
inactive: A549-ACTB-RAB5A 0 | A549-CANX-COX4 0 | A549-GM130-SQSTM1 0 | A549-TP53BP1-CLTA 0 | A549-TUBA1B-RELA 0 | HepG2-ACTB-RAB5A 0 | HepG2-CANX-COX4 0 | HepG2-GM130-SQSTM1 0 | HepG2-TP53BP1-CLTA 0 | HepG2-TUBA1B-RELA 0 | WPMY1-ACTB-RAB5A 0 | WPMY1-CANX-COX4 0 | WPMY1-GM130-SQSTM1 0 | WPMY1-TP53BP1-CLTA 0 | WPMY1-TUBA1B-RELA 0

CCOC(=O)C1=C(C)NC(=S)N[C@H]1c1cccc(O)c1 [Monastrol]
inactive: A549-ACTB-RAB5A 0 | A549-CANX-COX4 0 | A549-GM130-SQSTM1 0 | A549-TP53BP1-CLTA 0 | A549-TUBA1B-RELA 0 | HepG2-ACTB-RAB5A 0 | HepG2-CANX-COX4 0 | HepG2-GM130-SQSTM1 0 | HepG2-TP53BP1-CLTA 0 | HepG2-TUBA1B-RELA 0 | WPMY1-ACTB-RAB5A 0 | WPMY1-CANX-COX4 0 | WPMY1-GM130-SQSTM1 0 | WPMY1-TP53BP1-CLTA 0 | WPMY1-TUBA1B-RELA 0

CCCCCCC(=O)OC1CC(C)(C)NC(C)(C)C1 [TMPH hydrochloride]
inactive: A549-ACTB-RAB5A 0 | A549-CANX-COX4 0 | A549-GM130-SQSTM1 0 | A549-TP53BP1-CLTA 0 | A549-TUBA1B-RELA 0 | HepG2-ACTB-RAB5A 0 | HepG2-CANX-COX4 0 | HepG2-GM130-SQSTM1 0 | HepG2-TP53BP1-CLTA 0 | HepG2-TUBA1B-RELA 0 | WPMY1-ACTB-RAB5A 0 | WPMY1-CANX-COX4 0 | WPMY1-GM130-SQSTM1 0 | WPMY1-TP53BP1-CLTA 0 | WPMY1-TUBA1B-RELA 0

C#C[C@]1(O)CC[C@H]2[C@@H]3CCC4=Cc5oncc5C[C@]4(C)[C@H]3CC[C@@]21C [danazol]
inactive: A549-ACTB-RAB5A 0 | A549-CANX-COX4 0 | A549-GM130-SQSTM1 0 | A549-TP53BP1-CLTA 0 | A549-TUBA1B-RELA 0 | HepG2-ACTB-RAB5A 0 | HepG2-CANX-COX4 0 | HepG2-GM130-SQSTM1 0 | HepG2-TP53BP1-CLTA 0 | HepG2-TUBA1B-RELA 0 | WPMY1-ACTB-RAB5A 0 | WPMY1-CANX-COX4 0 | WPMY1-GM130-SQSTM1 0 | WPMY1-TP53BP1-CLTA 0 | WPMY1-TUBA1B-RELA 0

Cc1[nH]c(=O)c(C#N)cc1-c1ccncc1 [Milrinone]
inactive: A549-ACTB-RAB5A 0 | A549-CANX-COX4 0 | A549-GM130-SQSTM1 0 | A549-TP53BP1-CLTA 0 | A549-TUBA1B-RELA 0 | HepG2-ACTB-RAB5A 0 | HepG2-CANX-COX4 0 | HepG2-GM130-SQSTM1 0 | HepG2-TP53BP1-CLTA 0 | HepG2-TUBA1B-RELA 0 | WPMY1-ACTB-RAB5A 0 | WPMY1-CANX-COX4 0 | WPMY1-GM130-SQSTM1 0 | WPMY1-TP53BP1-CLTA 0 | WPMY1-TUBA1B-RELA 0

C/C=C1/[C@H]2C=C(C)C[C@]1(N)c1ccc(=O)[nH]c1C2 [Huperzine A]
inactive: A549-ACTB-RAB5A 0 | A549-CANX-COX4 0 | A549-GM130-SQSTM1 0 | A549-TP53BP1-CLTA 0 | A549-TUBA1B-RELA 0 | HepG2-ACTB-RAB5A 0 | HepG2-CANX-COX4 0 | HepG2-GM130-SQSTM1 0 | HepG2-TP53BP1-CLTA 0 | HepG2-TUBA1B-RELA 0 | WPMY1-ACTB-RAB5A 0 | WPMY1-CANX-COX4 0 | WPMY1-GM130-SQSTM1 0 | WPMY1-TP53BP1-CLTA 0 | WPMY1-TUBA1B-RELA 0

CC(C)(C)NC[C@H](O)COc1nsnc1N1CCOCC1 [timolol]
inactive: A549-ACTB-RAB5A 0 | A549-CANX-COX4 0 | A549-GM130-SQSTM1 0 | A549-TP53BP1-CLTA 0 | A549-TUBA1B-RELA 0 | HepG2-ACTB-RAB5A 0 | HepG2-CANX-COX4 0 | HepG2-GM130-SQSTM1 0 | HepG2-TP53BP1-CLTA 0 | HepG2-TUBA1B-RELA 0 | WPMY1-ACTB-RAB5A 0 | WPMY1-CANX-COX4 0 | WPMY1-GM130-SQSTM1 0 | WPMY1-TP53BP1-CLTA 0 | WPMY1-TUBA1B-RELA 0

CCCCCCCCCN1C[C@H](O)[C@@H](O)[C@H](O)[C@H]1CO [N-Nonyldeoxynojirimycin]
inactive: A549-ACTB-RAB5A 0 | A549-CANX-COX4 0 | A549-GM130-SQSTM1 0 | A549-TP53BP1-CLTA 0 | A549-TUBA1B-RELA 0 | HepG2-ACTB-RAB5A 0 | HepG2-CANX-COX4 0 | HepG2-GM130-SQSTM1 0 | HepG2-TP53BP1-CLTA 0 | HepG2-TUBA1B-RELA 0 | WPMY1-ACTB-RAB5A 0 | WPMY1-CANX-COX4 0 | WPMY1-GM130-SQSTM1 0 | WPMY1-TP53BP1-CLTA 0 | WPMY1-TUBA1B-RELA 0
